Screens: PubChem, National Center for Advancing Translational Sciences (NCATS)
ATXN2 expr inh – ATXN2 expression inhibition. 0.72% of 360,000 active. HEK-293 ATXN2-luciferase reporter, luminescence, 24 h. Potency, µM (top dose mostly 57 µM), without a hit: at the highest dose activity change, negative = inhibition, actives largely listed as inhibitors. AID 1745845; also: potency is read from the fitted curve at half-maximal effect; % is scaled to controls: 0 for no effect and ±100 for the full control effect; nearly all actives have a fitted effect of over 55% in size
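qHTS (up to 57 uM final) was run with 24 h compound exposure of reporter cells at 37 °C. Each well was multiplexed: SteadyGlo luminescence measured ATXN2-luciferase expression after a fluorogenic Gly-Phe-AFC viability readout (25 uM final).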
ATXN viability – cell viability loss in ATXN counter-screen; S2 cells (HEK-293 line with an ATXN2-luciferase reporter) viability, CellTiter-Fluor protease fluorescence, 24 h; AID 651635; 0.49% of 400,000 active; Potency, µM (series often up to 56.7 µM), most hits filed as cytotoxic; also: potency is read from the fitted curve at half-maximal effect; nearly all actives have a fitted effect of over 40% in size
USP1 inh – blocks the human USP1/UAF1 deubiquitinase complex. Potency, µM (top dose mostly 57.1 µM), without a hit: at the highest dose activity change, negative = inhibition, actives largely listed as inhibitors. recombinant USP1/UAF1, Ub-Rhodamine cleavage fluorescence. 0.23% of 390,000 active. O94782. AID 743255; also: potency is read from the fitted curve at half-maximal effect; % is scaled to controls: 0 for no effect and ±100 for the full control effect; nearly all actives have a fitted effect of over 60% in size
Target sequence (O94782 whole entry, looked up): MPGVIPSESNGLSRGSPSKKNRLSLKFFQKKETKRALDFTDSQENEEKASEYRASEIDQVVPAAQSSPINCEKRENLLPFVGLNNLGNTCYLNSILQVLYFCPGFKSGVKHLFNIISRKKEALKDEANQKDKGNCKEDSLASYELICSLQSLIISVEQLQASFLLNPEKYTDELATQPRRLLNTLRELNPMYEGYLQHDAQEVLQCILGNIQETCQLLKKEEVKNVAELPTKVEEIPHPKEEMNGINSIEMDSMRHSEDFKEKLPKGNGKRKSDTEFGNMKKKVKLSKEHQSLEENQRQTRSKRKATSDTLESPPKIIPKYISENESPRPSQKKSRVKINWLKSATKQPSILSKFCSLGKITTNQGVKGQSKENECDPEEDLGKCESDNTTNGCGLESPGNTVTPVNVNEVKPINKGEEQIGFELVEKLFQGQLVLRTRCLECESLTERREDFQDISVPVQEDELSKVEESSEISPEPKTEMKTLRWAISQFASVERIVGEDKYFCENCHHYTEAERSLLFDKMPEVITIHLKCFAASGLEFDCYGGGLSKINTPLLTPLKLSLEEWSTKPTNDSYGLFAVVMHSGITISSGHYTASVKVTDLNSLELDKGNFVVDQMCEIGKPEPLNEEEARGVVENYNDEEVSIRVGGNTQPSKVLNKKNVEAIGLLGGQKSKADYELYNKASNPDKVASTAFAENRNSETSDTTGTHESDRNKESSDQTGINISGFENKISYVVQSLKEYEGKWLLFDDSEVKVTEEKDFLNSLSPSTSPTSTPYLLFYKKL
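In this screen, compounds sit with the deubiquitinase complex (1nM) for 15 min at room temperature before Ub-Rho is added at 150nM final. Fluorescence rise is then followed for 6 reads every 60 seconds.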
USP2a block – USP2a (human) protease inhibition; O75604; Potency, µM (highest dose often 38.3 µM), without a hit: at the top dose activity change, negative = inhibition, most hits filed as inhibitors; 0.01% of 330,000 active; AID 463254; USP2 core, Ub-CHOP2 coupled fluorogenic reporter, 485/531;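 also: potency is read from the fitted curve at half-maximal effect; plate controls were DMSO wells for no effect and full inhibition by NEM control for full effect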
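Deubiquitinase activity read as fluorescence (485/531 nm) after Ub-CHOP2 cleavage activates the enterokinase reporter on its substrate; USP2 core 10nM, Ub-CHOP2 and substrate 25nM each, 30min compound preincubation then 60min RT; data normalized to NEM, curves fitted.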
IL-1B inflam inh – inhibitors of inflammasome signaling (IL-1 beta secretion). THP-1 LPS/ATP IL-1B secretion, AlphaLISA, 16 h; stronger effect = lower value. activity change, % at 57.5 µM. 4.7% of 360,000 active. AID 743279; in the data active = activity change below about -50%; inconclusive = mostly about -30% to -49%; also: % is scaled to controls: 0 for no effect and ±100 for the full control effect
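THP-1 cells pretreated 1 hr with compounds (up to 57.5 uM final), then stimulated with LPS (250 ng/mL final) plus ATP (1.25 mM final); secreted IL-1B measured by AlphaLISA after 16 hr, decreased signal indicating inhibition.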
The depositor's hits bear a star; i = inactive; u = inconclusive; x = no result given; ! = a repeat was not active; [ ] = another dose, or the depositor's remark. Only some compounds are listed: those with a hit (about 4.8% of all), similar ones and a draw of the others. Unless noted, calls follow the shape of the dose curve; as a rule, active = well fitted curve in the direction sought with a large enough effect; inconclusive = small, poorly fitted or top-dose-only effect, or another doubt; inactive = no such curve, though single readings can be large; an effect the other way counts as inactive or inconclusive.

SMILES	ATXN2 expr inh	ATXN viability	USP1 inh	USP2a block	IL-1B inflam inh
COc1cc(Cl)c(S(=O)(=O)NCCc2c(C)[nH]c3c(C)cccc23)cc1Cl	u	u	-26%	x	x
C=CCN1C=C2C(=O)C(C)(OC(=O)CCC(=O)OC)C(=O)C(Br)=C2C=C1c1ccc(OC)cc1 (centres undefined)	8%	u	32µM*	20%	39
O=C(Cc1ccc(Br)cc1)Nc1ncc([N+](=O)[O-])s1	x	i	-11%	-9%	-54*
CC(=O)c1ccc(NC(=O)C2CCN(S(=O)(=O)c3cccs3)CC2)cc1	x	i	-21%	2%	3
COC(=O)c1c(NC(=O)CN2CCN(Cc3ccc4c(c3)OCO4)CC2)sc(C)c1C	x	x	-14%	-1%	-76*
Oc1c(C(Nc2nccs2)c2ccc(C(F)(F)F)cc2)ccc2cccnc12 (centres undefined)	13µM*	i	-9%	-9%	-103*
CC(C)(O)C#Cc1ccc(CN2CCc3nnc(CCNC(=O)c4ccco4)n3CC2)cc1	x	i	x	x	x
O=C(OCc1cc(=O)n2nc(C3CC3)sc2n1)c1cccc(NC(=O)c2ccccc2Cl)c1	1%	i	-18%	x	x
C#CCOCCOCCOCCNc1nc(N2CCN(C(=O)CCCCCCCCCCNC(=O)[C@@H](CCSC)n3cc(CCO)nn3)CC2)nc(N2CCN(C(=O)CCCCCCCCCCNC(=O)[C@H]([C@@H](C)CC)n3cc(CCCCN=C(N)N)nn3)CC2)n1	u	16µM*	u	-20%	-104*
O=c1cc(-c2ccncc2)oc2c1ccc1ccccc12	u	u	2%	-2%	-83*
Cc1nnc(Sc2cc(NCCCO)c([N+](=O)[O-])c3nonc23)s1	u	x	14µM*	9%	-105*
Cc1ccc(S(=O)(=O)Nc2ccc(N3CCN(C)CC3)nc2)cc1	-11%	u	-19%	3%	-65*
O=C1[C@H](Cc2ccccc2)NCCCC[C@@H](c2ccc(Cl)cc2)N1Cc1ccc(Cl)cc1	u	u	4%	x	-50*
CCOC(=O)c1c(SC)n(-c2ccccc2)c(=S)n(-c2ccccc2)c1=O	-5%	i	-27%	1%	15
CCOCCCNC(=O)C1CCCN(c2ncnc3onc(C)c23)C1 (centres undefined)	-14%	i	-3%	x	x
O=S(=O)(NCc1ccccc1)c1ccc(Cl)cc1	-8%	u	-20%	2%	-3
OCCNc1nc(NCc2ccccc2)c2ccccc2n1	u	i	-5%	3%	-99*
COc1ccc(NC(=O)c2ccc3c(c2)NC(=O)CS3)cc1S(=O)(=O)Nc1ccc(Br)cc1	x	i	-20%	-1%	-25
O=C(c1cc(-c2ccccc2)on1)N1CCOc2ccc(CN3CCN(c4ccccn4)CC3)cc2C1	x	i	x	x	x
CCCCC1CCC(C(=O)N(CCC(C)C)c2c(N)n(CCCC)c(=O)[nH]c2=O)CC1 (centres undefined)	x	i	7%	x	-16
Cc1ccc(NC(=O)CCc2ccc(C)o2)c(C)c1	14%	i	-28%	1%	0
CC(=O)/C=C\c1cn(-c2ncc(C(F)(F)F)cc2Cl)c2ccccc12	-34%	i	-17%	2%	-81*
COc1cccc(CNCCc2c[nH]c3ccccc23)c1OCc1ccc(F)cc1	20µM*	u	0%	-1%	-62*
CCCCN1C(=O)C(=O)c2cc(Cl)ccc21	u	u	-19%	-12%	38
CCc1nc2cc(C(=O)NC3CCS(=O)(=O)C3)cc(NC(=O)c3ccccc3OC)c2n1C (centres undefined)	x	i	x	x	x
SMILES	ATXN2 expr inh	ATXN viability	USP1 inh	USP2a block	IL-1B inflam inh
CCOC(=O)c1c(NC(=O)CSc2nc3cc(Cl)ccc3c(=O)n2Cc2ccco2)sc(C(=O)N(C)C)c1C	-18%[11.3 µM]	i	-20%	2%	-58*
Cc1cc(-n2c(C)cc(C(=O)CN3C(=O)C(=O)N(C)C3=O)c2C)no1	x	i	-4%	6%	0
O=c1[nH]c(=O)n(C(c2ccccc2)(c2ccccc2)c2ccccc2)cc1N(CCO)CCO	-3%	i	-6%	x	-51*
CC1=Nc2ccccc2/C1=C\c1nc(-c2ccccc2)oc1O	5%	i	u	4%	31
CCCN1CCCc2cc(CN(CCCN3CCOCC3)C(=O)Nc3ccc(Cl)c(Cl)c3)ccc21	0%	10µM*	-27%	x	x
CC(=O)Nc1ccc(NC2=C/C(=N/S(=O)(=O)c3cccs3)c3ccccc3C2=O)cc1	16µM*	10µM*	16µM*	0%	-95*
CCCNC(=O)CCc1c(C)nc2nc(CNC(=O)c3ccccc3)nn2c1C	5%	i	-17%	x	x
O=C(Cn1nc(Cc2ccncc2)c2ccccc2c1=O)N1CCc2ccccc2C1	-14%	i	28µM*	0%	0
N#CCC(=O)N/N=C/c1ccc(Cl)cc1	14%	i	-8%	-6%	-5
COc1ccccc1C(=O)NCCC(=O)Nc1ccc(S(=O)(=O)N2CCC(C)CC2)cc1	-11%	i	-8%	3%	-1
CC(C)OC(=O)/C(=C\c1cccc2ccccc12)NC(=O)c1ccccc1	-3%	i	-16%	1%	-79*
CC(=O)O[C@@H]1C(=O)O[C@@H]2[C@H]1OC(=O)[C@@H]2OC(C)=O	-18%	i	x	x	x
COc1ccc(N2CCN(C(=O)c3cc(=O)c4cc(C)cc(C)c4o3)CC2)cc1	-16%	i	-11%	-1%	-77*
Cc1nn(CCCC(=O)NCCc2ccc(Cl)cc2)c(=O)c2c1sc1ccccc12	x	x	-17%	x	x
CCCC1=Nc2cc(C(=O)N3CCN(c4ccccn4)CC3)ccc2Sc2ccc(C)cc21	-8%	u	-28%	2%	-50*
CCC(=O)Oc1ccc2c(c1)CC[C@@H]1[C@@H]2CC[C@@]2(C)[C@H]1C[C@@H](OC(=O)CC)[C@@H]2OC(=O)CC	-11%	i	x	x	x
O=C(OCC(O)C(O)C(O)C(SCc1ccccc1)SCc1ccccc1)c1ccccc1 (centres undefined)	-18%	i	-2%	x	-72*
O=C(c1ccc(Cl)cc1)C1CCCN(Cc2cccn2-c2cccnc2)C1 (centres undefined)	-31%	i	-31%	1%	-56*
COc1ccc2cc3c(N)nn(C(=O)c4ccccc4Cl)c3nc2c1	-23%	u	-8%	-2%	-65*
Cc1cccc(C2c3[nH]c4ccccc4c3CCN2C(=O)c2noc3c2CCCC3)n1 (centres undefined)	-21%	u	-18%	-2%	-54*
Cc1ccc(C)c(Cn2c(=O)n(Cc3ccccc3)c(=O)c3c2c2cc(C)ccc2n3C)c1	11%	i	u	x	x
Cc1ccc(S(=O)(=O)c2nnn3c2nc(N2CCOCC2)c2ccccc23)cc1C	7%	i	-10%	0%	-66*
C[C@@H](O)[C@H]1C(=O)N2C(C(=O)O)=C(S[C@@H]3CN[C@H](CNS(N)(=O)=O)C3)[C@H](C)[C@H]12	6%	i	x	x	x
O=C(C=C=Nc1ccccc1)C(=O)N=C=Cc1ccccc1	u	28µM*	-8%	-1%	-101*
CC(C)c1ccc(CNC(=O)CCc2ccccc2)cc1	x	i	-15%	-7%	19
CCCNC(=S)Nc1ccc(Br)cc1	8%	i	-16%	2%	12
